Screens as filed in PubChem BioAssay.
HT1080-NT tox – kills 2HG-producing HT-1080-NT fibrosarcoma cells; AID 686970; actives 1.6% (n = 360,000); Potency, µM (doses to about 46.1 µM), inactives show at the highest dose activity, negative = less viability, hits mostly cytotoxic; HT-1080-NT fibrosarcoma viability, CellTiter-Glo ATP luminescence, 48 h;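 note: NT is the 2HG producing partner of a matched IDH1 knockdown line; 0% = DMSO-treated cells and -100% = media-only wells without cells; nearly all actives have a fitted effect of over 55% in size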
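Fibrosarcoma NT cells, 750 per well in 5% FBS RPMI, were exposed to compound for 48 hours. Viability: CellTiter-Glo luminescence.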
SW480 rerep – induces DNA re-replication in SW480 colon adenocarcinoma cells; SW480 DNA re-replication, Hoechst DNA content imaging, 48 h; Potency, µM (doses to about 46.1 µM), for inactives: at the top dose re-replication activation, actives largely listed as activators; actives 1.8% (n = 340,000); note: % of control where 0% means no effect; nearly all actives have a fitted effect of over 55% in size
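Hoechst fluorescence of nuclei (405 nm excitation, 500-530 nm emission) measured by plate-scanning imager after 48 hr compound exposure at 37 C; re-replication scored as increased number of nuclei with elevated intensity.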
KB-3-1 tox – KB-3-1 parental cell cytotoxicity; KB-3-1 viability, CellTiter-Glo ATP luminescence, 72 h; Potency, µM (doses to about 46.1 µM), actives largely listed as cytotoxic; actives 1.4% (n = 400,000); note: % is set by controls: 0 for no effect and ±100 for the full control effect; nearly all actives have a fitted effect of over 60% in size
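Cells are dispensed, compounds pinned in, plates held at 37 °C for 72 h, then CellTiter-Glo is added and luminescence read after 10 minutes. Cell line: parental KB-3-1 in phenol-red-free DMEM, 10% FBS.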
MCF10A rereplic – induces DNA re-replication in MCF 10a normal breast cells. MCF 10A DNA re-replication, Hoechst nuclear intensity, 48 h. Potency, µM (top dose mostly 46.1 µM), for the others: at the top dose activity, positive = re-replication, actives largely listed as activators. actives 2.9% (n = 350,000). AID 624296; note: % of control where 0% means no effect; nearly all actives have a fitted effect of over 50% in size
HT1080 IDH1KD tx – kills HT-1080 cells with IDH1 knockdown; actives 2% (n = 360,000); AID 686971; HT-1080 IDH1 knockdown viability, ATP luminescence, 48 h; Potency, µM (highest dose often 46.1 µM), for the others: top-dose activity, negative = toxicity, most hits filed as cytotoxic;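 note: 0% = DMSO wells and -100% = cell-free medium wells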
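Cytotoxicity counter-line: IDH1KD HT-1080, 48 h, CellTiter-Glo. Curves classed by r2, magnitude and activity.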
KB-V1 MDR tox – kills drug-selected multidrug resistant KB-V1 cells; Potency, µM (doses to about 46.1 µM), actives largely listed as cytotoxic; KB-V1 MDR cells viability, CellTiter-Glo, 72 h; actives 3.4% (n = 400,000); note: % is set by controls: 0 for no effect and ±100 for the full control effect; nearly all actives have a fitted effect of over 60% in size
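Potencies derive from concentration-effect curves fitted to normalized luminescence (CellTiter-Glo) of KB-V1 cells treated for 72 h at 37 degrees C in phenol-red-free DMEM containing 10% FBS.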
* = called active by the depositor. Only some compounds are listed: those with a hit (about 8% of all), similar ones and a draw of the others. Calls come from the whole dose curve; as a rule, active = well fitted curve in the direction sought with a large enough effect; inconclusive = small, poorly fitted or top-dose-only effect, or another doubt; inactive = no such curve, though single readings can be large; an effect the other way counts as inactive or inconclusive. Potency is the fitted concentration of half-maximal effect.

Results for O=C(NNC(=O)c1c(F)cccc1F)c1ccccc1-n1cccc1 ?
HT1080-NT tox: 27.6%; SW480 rerep: -0.1%; KB-3-1 tox: inactive; MCF10A rereplic: -0.5%; HT1080 IDH1KD tx: 30.2%; KB-V1 MDR tox: inactive

How did COc1ccc(C(NC(=O)C(C)C)c2ccc3cccnc3c2O)cc1 (stereo not given) do in these assays?
HT1080-NT tox: 1.64µM*; SW480 rerep: inconclusive; KB-3-1 tox: inactive; MCF10A rereplic: 8.0%; HT1080 IDH1KD tx: inconclusive; KB-V1 MDR tox: inconclusive

Results for CCN(CC)S(=O)(=O)c1ccc(Cl)c(C(=O)Nc2ccc(Cl)cc2[N+](=O)[O-])c1 ?
HT1080-NT tox: -2.9%; SW480 rerep: 1.1%; KB-3-1 tox: inactive; MCF10A rereplic: inconclusive; HT1080 IDH1KD tx: 0.2%; KB-V1 MDR tox: 4.11µM*

Results for O=C(N/N=C/c1cccc(F)c1)c1c(O)c2c([nH]c1=O)CCCC2 ?
HT1080-NT tox: 27.5%; SW480 rerep: -0.3%; KB-3-1 tox: inconclusive; MCF10A rereplic: 1.3%; HT1080 IDH1KD tx: 23.0%; KB-V1 MDR tox: inactive

Results for O=C1/C(=C/c2cccnc2)CCc2c1[nH]c1ccccc21 ?
HT1080-NT tox: 14.6µM*; SW480 rerep: 20.6µM*; KB-3-1 tox: inactive; MCF10A rereplic: inconclusive; HT1080 IDH1KD tx: 13µM*; KB-V1 MDR tox: 13µM*

What do the screens show for `CCCCCO`?
HT1080-NT tox: 0.2%; SW480 rerep: -1.2%; KB-3-1 tox: inactive; MCF10A rereplic: 2.3%; HT1080 IDH1KD tx: 16.1%; KB-V1 MDR tox: inactive

What do the screens show for `Cc1ccc(Cl)cc1NC(=O)CNC(=O)N1CC(=O)Nc2ccccc21`?
HT1080-NT tox: -3.6%; SW480 rerep: 29.1µM*; KB-3-1 tox: inactive; MCF10A rereplic: -1.2%; HT1080 IDH1KD tx: 0.0%; KB-V1 MDR tox: inactive

How did CC1(C)Cc2c(c(N3CCOCC3)nc3sc4c(NN)ncnc4c23)CS1 do in these assays?
HT1080-NT tox: inconclusive; SW480 rerep: inconclusive; KB-3-1 tox: inconclusive; MCF10A rereplic: 23.1µM*; HT1080 IDH1KD tx: inconclusive; KB-V1 MDR tox: inconclusive

How did Cc1ccc(C2=NN(C(=O)c3ccccc3F)C(c3ccccc3F)C2)cc1 (stereo not given) do in these assays?
HT1080-NT tox: 13µM*; SW480 rerep: inconclusive; KB-3-1 tox: inconclusive; MCF10A rereplic: inconclusive; HT1080 IDH1KD tx: 13µM*; KB-V1 MDR tox: inconclusive

Results for Cc1cc(C)cc(C(=O)OCC(=O)Nc2cccc(S(=O)(=O)NC3=NCCCCC3)c2)c1 ?
HT1080-NT tox: 0.1%; SW480 rerep: inconclusive; KB-3-1 tox: inconclusive; MCF10A rereplic: -17.4%; HT1080 IDH1KD tx: -8.5%; KB-V1 MDR tox: 16.4µM*

Results for Cc1cccc(-c2nc3cc(NC(=O)C4CCCO4)ccc3o2)c1 (stereo not given) ?
HT1080-NT tox: -14.5%; SW480 rerep: -59.2%; KB-3-1 tox: inactive; MCF10A rereplic: -56.2%; HT1080 IDH1KD tx: -2.7%; KB-V1 MDR tox: 13µM*

What do the screens show for `O=C(COC(=O)Cn1cnc2ccccc21)Nc1ccc(Br)cc1`?
HT1080-NT tox: 9.2%; KB-3-1 tox: inactive; HT1080 IDH1KD tx: -2.3%; KB-V1 MDR tox: inactive

How did COc1ccc(CN2CCC2(C)C(=O)Nc2cccc(NS(C)(=O)=O)c2)c2ccccc12 (stereo not given) do in these assays?
HT1080-NT tox: inconclusive; KB-3-1 tox: inconclusive; HT1080 IDH1KD tx: inconclusive; KB-V1 MDR tox: 2.91µM*

What do the screens show for `COc1ccc(-c2[nH]ncc2/C=C(/C#N)C(=O)NC2CCCCCC2)cc1`?
HT1080-NT tox: 18.4µM*; SW480 rerep: 12.6µM*; KB-3-1 tox: inconclusive; MCF10A rereplic: 10µM*; HT1080 IDH1KD tx: inconclusive; KB-V1 MDR tox: inactive

How did CC(C)Cn1c2c(c(O)c(C(=O)Nn3c(Cc4ccccc4)nc4ccccc4c3=O)c1=O)CCCC2 do in these assays?
HT1080-NT tox: -3.2%; SW480 rerep: -1.1%; KB-3-1 tox: inconclusive; MCF10A rereplic: 12.2%; HT1080 IDH1KD tx: -3.9%; KB-V1 MDR tox: inconclusive

Results for COc1cc2c(C#CCO)c(-c3ccc(C#N)cc3)oc(=O)c2cc1OC ?
HT1080-NT tox: 19.6%; SW480 rerep: -1.9%; KB-3-1 tox: inactive; MCF10A rereplic: -11.8%; HT1080 IDH1KD tx: -3.7%; KB-V1 MDR tox: inactive

What do the screens show for `COc1ccc(NC(=O)CCN2C(=O)c3ccccc3C2=O)c(OC)c1`?
HT1080-NT tox: -1.9%; SW480 rerep: 0.9%; KB-3-1 tox: inactive; MCF10A rereplic: -2.5%; HT1080 IDH1KD tx: -6.3%; KB-V1 MDR tox: inactive

How did O=C1N/C(=C/c2cccn2-c2ccccc2)C(=O)N1Cc1ccc(F)cc1 do in these assays?
HT1080-NT tox: -20.0%; SW480 rerep: 0.7%; KB-3-1 tox: inactive; MCF10A rereplic: 1.3%; HT1080 IDH1KD tx: -20.4%; KB-V1 MDR tox: inactive

What do the screens show for `CC(O)(c1ccccc1)c1nc(-c2ccncc2)cs1` (stereo not given)?
HT1080-NT tox: active; KB-3-1 tox: inactive; HT1080 IDH1KD tx: 0.0%; KB-V1 MDR tox: inconclusive

Results for CCOC(=O)c1c(C)c(C(=O)NCc2cccs2)c(C)n1CC ?
HT1080-NT tox: inconclusive; SW480 rerep: -7.7%; KB-3-1 tox: inactive; MCF10A rereplic: -1.7%; HT1080 IDH1KD tx: 4.6%; KB-V1 MDR tox: 14.6µM*

What do the screens show for `Cc1ccc(-c2nnc(SCC(=O)Nc3sc(C)c(C)c3C#N)n2C)cc1`?
HT1080-NT tox: 6.3%; SW480 rerep: 4.1%; KB-3-1 tox: inactive; MCF10A rereplic: -11.2%; HT1080 IDH1KD tx: 13.3%; KB-V1 MDR tox: inactive

How did CCc1cccc(NC(=O)CCNS(=O)(=O)c2ccc3c(c2)CCN3C(C)=O)c1 do in these assays?
KB-3-1 tox: inactive; KB-V1 MDR tox: inactive

How did COc1ccc(CCNC(=O)C2CCN(Cc3nc(-c4ccccc4F)oc3C)CC2)cc1OC do in these assays?
HT1080-NT tox: -14.8%; SW480 rerep: -0.2%; KB-3-1 tox: inactive; MCF10A rereplic: 4.6%; HT1080 IDH1KD tx: -1.5%; KB-V1 MDR tox: 16.4µM*

Results for COCCN1Cc2cccc(C(=O)NCc3ccc4c(c3)OCO4)c2C1=O ?
HT1080-NT tox: 2.9%; SW480 rerep: 4.0%; KB-3-1 tox: inactive; MCF10A rereplic: -6.1%; HT1080 IDH1KD tx: 14.1%; KB-V1 MDR tox: 4.11µM*

How did Cc1ccc(N(CC(=O)Nc2ccc(-c3nc4ccc(C)cc4s3)cc2)S(C)(=O)=O)cc1 do in these assays?
HT1080-NT tox: -27.6%; SW480 rerep: inconclusive; KB-3-1 tox: inactive; MCF10A rereplic: 16.4µM*; HT1080 IDH1KD tx: -13.3%; KB-V1 MDR tox: inactive

Results for CCc1sc(N2C(=O)C3C4CCC(C4=C(C)C)C3C2=O)nc1-c1ccccc1 (stereo not given) ?
HT1080-NT tox: -28.0%; SW480 rerep: 0.4%; KB-3-1 tox: inactive; MCF10A rereplic: inconclusive; HT1080 IDH1KD tx: -22.3%; KB-V1 MDR tox: 11.6µM*

What do the screens show for `O=C1CCCCC1Nc1ccc(Br)cc1` (stereo not given)?
HT1080-NT tox: -6.1%; SW480 rerep: 0.5%; KB-3-1 tox: inactive; MCF10A rereplic: -1.4%; HT1080 IDH1KD tx: -4.5%; KB-V1 MDR tox: inactive
